These results are taken from PubChem BioAssay AID602261 (Sanford-Burnham Center for Chemical Genomics, 2012).

Screen size: about 360,000 compounds; about 2,400 (0.67%) were called active. Many of the other results were omitted from the sample, so actives are more common in it than they were. Unmarked numbers belong to inactive results.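 The calls were made as follows: active = compounds whose normalised, plate-corrected inhibition of enzyme fluorescence in the single-dose primary screen is 50% or more; inactive = the rest.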

Fatty acid synthase (Homo sapiens), sequence (P49327 whole entry, looked up, the tested form may be a part): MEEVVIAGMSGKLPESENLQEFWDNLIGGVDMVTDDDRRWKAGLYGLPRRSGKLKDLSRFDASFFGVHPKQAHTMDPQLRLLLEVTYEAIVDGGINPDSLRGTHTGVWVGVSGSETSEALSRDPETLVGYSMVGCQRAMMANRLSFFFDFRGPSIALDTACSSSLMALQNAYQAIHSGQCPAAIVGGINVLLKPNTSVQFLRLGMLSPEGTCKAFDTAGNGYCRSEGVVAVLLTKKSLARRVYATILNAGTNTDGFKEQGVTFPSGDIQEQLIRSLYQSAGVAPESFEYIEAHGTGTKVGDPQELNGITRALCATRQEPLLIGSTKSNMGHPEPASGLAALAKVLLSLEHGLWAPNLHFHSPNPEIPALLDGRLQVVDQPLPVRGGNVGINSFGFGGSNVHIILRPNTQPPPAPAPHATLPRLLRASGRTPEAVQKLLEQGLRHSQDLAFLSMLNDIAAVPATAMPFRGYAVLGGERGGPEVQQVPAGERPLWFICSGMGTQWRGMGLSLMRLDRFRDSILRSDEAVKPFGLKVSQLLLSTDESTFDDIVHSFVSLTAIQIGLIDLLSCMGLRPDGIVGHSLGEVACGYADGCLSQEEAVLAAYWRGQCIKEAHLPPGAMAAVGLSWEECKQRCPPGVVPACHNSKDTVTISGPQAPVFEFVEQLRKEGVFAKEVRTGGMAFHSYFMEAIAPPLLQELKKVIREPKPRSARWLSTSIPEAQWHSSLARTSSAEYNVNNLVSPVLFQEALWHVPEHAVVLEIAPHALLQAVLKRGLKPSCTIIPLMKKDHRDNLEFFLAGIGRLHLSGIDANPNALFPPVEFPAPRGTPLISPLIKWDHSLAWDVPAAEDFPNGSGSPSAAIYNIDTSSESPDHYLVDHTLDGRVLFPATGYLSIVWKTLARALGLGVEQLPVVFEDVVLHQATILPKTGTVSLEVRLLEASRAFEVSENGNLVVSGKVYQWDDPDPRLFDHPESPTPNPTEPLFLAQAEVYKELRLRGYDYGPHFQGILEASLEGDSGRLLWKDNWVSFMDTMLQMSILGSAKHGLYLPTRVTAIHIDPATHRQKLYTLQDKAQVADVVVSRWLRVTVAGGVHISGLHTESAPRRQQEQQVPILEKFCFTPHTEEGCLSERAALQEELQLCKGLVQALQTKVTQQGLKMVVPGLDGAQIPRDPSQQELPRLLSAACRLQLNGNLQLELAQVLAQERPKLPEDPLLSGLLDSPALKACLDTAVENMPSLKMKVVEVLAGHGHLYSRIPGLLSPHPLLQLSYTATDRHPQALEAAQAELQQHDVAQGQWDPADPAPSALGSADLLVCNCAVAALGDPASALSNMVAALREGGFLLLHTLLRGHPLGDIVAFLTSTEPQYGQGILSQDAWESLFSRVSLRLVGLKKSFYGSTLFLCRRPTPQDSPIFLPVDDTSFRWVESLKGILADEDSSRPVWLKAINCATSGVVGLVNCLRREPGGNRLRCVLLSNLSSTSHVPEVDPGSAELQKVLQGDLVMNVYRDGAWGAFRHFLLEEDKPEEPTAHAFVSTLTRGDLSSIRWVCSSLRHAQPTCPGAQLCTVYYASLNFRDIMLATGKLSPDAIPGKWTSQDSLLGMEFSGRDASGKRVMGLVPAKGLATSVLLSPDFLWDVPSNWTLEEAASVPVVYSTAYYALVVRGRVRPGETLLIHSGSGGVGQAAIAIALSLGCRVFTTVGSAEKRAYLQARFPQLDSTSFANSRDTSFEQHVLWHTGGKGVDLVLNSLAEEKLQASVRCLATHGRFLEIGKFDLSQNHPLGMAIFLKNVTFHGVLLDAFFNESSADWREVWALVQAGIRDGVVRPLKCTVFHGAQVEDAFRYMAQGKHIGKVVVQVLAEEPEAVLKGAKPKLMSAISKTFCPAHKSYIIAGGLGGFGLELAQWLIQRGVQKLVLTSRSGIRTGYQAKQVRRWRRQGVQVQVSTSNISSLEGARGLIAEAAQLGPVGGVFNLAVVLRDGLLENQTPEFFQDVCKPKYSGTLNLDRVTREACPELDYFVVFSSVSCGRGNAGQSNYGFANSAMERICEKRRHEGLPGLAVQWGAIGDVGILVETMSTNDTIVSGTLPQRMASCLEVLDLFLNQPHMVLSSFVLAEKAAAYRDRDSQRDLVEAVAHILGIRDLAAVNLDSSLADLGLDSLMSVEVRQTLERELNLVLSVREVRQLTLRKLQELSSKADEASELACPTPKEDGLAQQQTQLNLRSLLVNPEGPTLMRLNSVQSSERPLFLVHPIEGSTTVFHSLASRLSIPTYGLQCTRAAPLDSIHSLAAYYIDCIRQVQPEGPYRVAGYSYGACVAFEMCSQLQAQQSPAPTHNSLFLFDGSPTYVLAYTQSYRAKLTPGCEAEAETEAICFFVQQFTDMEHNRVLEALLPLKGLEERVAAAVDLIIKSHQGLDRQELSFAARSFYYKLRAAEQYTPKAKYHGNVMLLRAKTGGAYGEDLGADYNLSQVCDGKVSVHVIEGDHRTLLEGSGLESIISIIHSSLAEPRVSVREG

The test addresses Fatty acid synthase (Homo sapiens) (UniProt P49327). The test can be described thus: FAS thioesterase domain inhibitors, primary screen, biochemical, fluorescence intensity, uHTS (AID 602261).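 Also: 0% = DMSO with enzyme and 100% = substrate without enzyme.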 Particulars: recombinant FAS-TE, OMFH fluorogenic substrate, fluorescence endpoint; at 15 µM; active compounds read high.
For orientation: inhibition means the drop in the measured response relative to a control, in per cent. Take `Cc1ccc(S(=O)(=O)Nc2ccc(F)c(S(=O)(=O)N3CCOCC3)c2)cc1`: the inhibition is -1%.
As for `Cc1cccc(CN2CCN(Cc3cnn(-c4ccccc4F)c3)CC2CCO)n1` (stereo unspecified), the inhibition was -8%.
The value for `O=C(c1ccco1)N1CCN=C1SCc1cccc(Cl)c1` was 5.3%.
`Cc1ccccc1-c1nc(NC(C)C)nc2cc(-c3ccccc3)sc12`: the inhibition was 13%.
On to `CCOC(=O)N1CCN(S(=O)(=O)N2CCCC(C(=O)NCCCN3CCC(C)CC3)C2)CC1` (stereo unspecified), for which the inhibition was -9%.
The value for `CCOC(=O)C(C)n1cnc2c(nnn2-c2ccc(F)cc2)c1=O` (stereo unspecified) was -7.4%.
The value for `O=C(NCc1ccco1)/C(=C\c1cccc([N+](=O)[O-])c1)NC(=O)c1ccco1` was 51.4% (active).
Then `COc1cccc(NC(=S)N(Cc2ccc(C)cc2)Cc2ccccn2)c1`, with 5.4%.
For the compound `Cc1csc(SCC(=O)N(c2ccccc2)C(C)C)n1`, the inhibition is -7.2%.
The value for `CN(C)C(=O)CCc1ccc2c3c([nH]c2c1)[C@]1(CCC2CCCC2)[C@@H](C(=O)N2CCOCC2)C[C@H](CC(=O)NCc2ccco2)C(=O)N1CC3` was 21.1%; that for `CCOc1ccc(CCNC(=O)COC(=O)c2ccc(F)c(S(=O)(=O)N3CCOCC3)c2)cc1OCC` was -4.3%.
Regarding `CCOC(=O)CSC1=N/C(=C/c2ccc(-n3cncn3)cc2)C(=O)N1C(C)=O`, the inhibition was -6.6%.
The value for `CC(OC(=O)CNC(=O)c1cccc(F)c1)C(=O)NC1CCCCC1C` (stereo unspecified) was -5.6%; that for `CCc1nc2ccc(C(=O)N(C)Cc3ccco3)cn2c1N(C)C(=O)Cc1ccccc1` was -8%.
The value for `CCC1CCCCN1CCCNC(=O)c1cc2c(Cl)nc3ccccc3c2s1` (stereo unspecified) was -5.7%; that for `CC(=O)c1cnc(-c2ccccc2)s1` was -1.4%.
The value for `Nc1ccc(SCCN2C(=O)c3ccccc3C2=O)cc1` was -1.7%.
For `CC1CCN(C(=S)c2cccc(O)c2)CC1`, the inhibition was -0.1%.
Turning to `COc1ccc2c(c1)[C@H]1[C@H](CO2)[C@H](c2ccccc2)[C@]2(C)C(=O)Nc3cc(F)c(F)cc3C(=O)N12`, the inhibition was 71.2% (active).
Take `COc1ccccc1C1CC(=O)n2c(nc(-c3ccccc3)c2-c2ccccc2)S1` (stereo unspecified): the inhibition is 54.5% (active).
The value for `O=C(Nc1ccnn1C1CCN(C/C=C/c2ccc(F)cc2)CC1)C1CCCC1` was -0.7%; that for `CC(=O)c1ccc(S(=O)(=O)N2CCC3(CC2)OCCO3)cc1` was -3.8%.
Then `CCCCc1nc2cc(C(=O)NCCc3cnn(C)c3)ccc2o1`, with -2.8%; and `O=C(NC(=S)NC1CCS(=O)(=O)C1)c1cccc([N+](=O)[O-])c1` (stereo unspecified), with -3.5%; and `O=C(OC1CCOC1=O)c1ccc(-c2nc3ccccc3s2)s1` (stereo unspecified), with 51.7% (active).
Then `O=C(COC(=O)c1cc([N+](=O)[O-])ccc1NCc1ccccc1)NC1CCCCC1`, with 60.7% (active).
On to `Cc1ccc(S(=O)(=O)N2C[C@]3(O)C[C@@H]4C(=O)N(c5ccccc5)C(=O)[C@@H]4C[C@]3(OC(=O)NC3CC3)C2)cc1`, for which the inhibition is 5.3%.
Consider `O=C(Nc1ccc(S(=O)(=O)N2CCOCC2)cc1)C1CCN(S(=O)(=O)c2ccc(Cl)cc2)CC1`, for which the inhibition was 28.3%.
Turning to `Cc1ccc2c(c1)NC(=O)[C@@]1(C)[C@@H](c3ccccc3)[C@H]3COc4ccc(Cl)cc4[C@@H]3N1C2=O`, the inhibition is 15.6%.
The value for `CC1=C(C)CC2C(=O)N(c3cccc4ccccc34)C(=O)C2C1` (stereo unspecified) was 7.3%; that for `Cc1cc(S(=O)(=O)N2CCOCC2)ccc1OCC(=O)N1CCOCC1` was -2.5%.
For `CCOC(=O)/C(=N\Nc1cc(Cl)ccc1Cl)N1CCN(C)CC1`, the inhibition is 3.8%.
Turning to `Cc1ccc(S(=O)(=O)/N=C(/Nc2ccc3[nH]c(=O)[nH]c3c2)c2ccccc2)cc1`, the inhibition is -11.9%.
The value for `O=C(NCC1CCCCC1)c1cc(S(=O)(=O)N2CCCCC2)ccc1N1CCOCC1` was 3.8%; that for `Cn1c(NN)nc2sc3c(c2c1=O)CCC3` was 0%; that for `Cc1nc2c(OCc3ccc(Cl)cc3Cl)cccn2c1N(C)CC1CC1` was 57.2% (active).
The value for `Cc1ccc(C)c(NC(=O)COC(=O)CSc2ccccc2)c1` was -9.4%; that for `COc1ccc(CN2[C@@H](CC(=O)O)c3cc(F)ccc3S2(=O)=O)cc1` was -9.9%.
Then `Cc1cccc(NC(=O)CSc2nc3c(c(=O)[nH]2)CCC3)c1C`, with -9.1%; and `O=C(COc1ccc(Cl)cc1)NCCC1=CCCCC1`, with 15.7%; and `COc1ccc(CNC(=O)C[C@H]2C[C@H](C(=O)N3CCOCC3)[C@@]3(CCC4CCCC4)c4[nH]c5ccc(Cl)cc5c4CCN3C2=O)cc1OC`, with 89% (active).
In the case of `Cc1ccc(S/C(=N\S(=O)(=O)c2ccc(Cl)cc2)c2ccccc2)cc1`, the inhibition was 57.1% (active).
Take `Cc1ccc(-c2noc(CSc3nnc(-c4cccs4)n3C)n2)cc1`: the inhibition is -14.2%.
Then `COc1ccc(C(C)=O)cc1COC(=O)Cn1cnc2ccccc2c1=O`, with -2.7%.
The value for `COCC1CCN(C(=O)C2CCC(=O)N(Cc3cccc(C(F)(F)F)c3)C2)CC1` (stereo unspecified) was -6.2%.
On to `N#Cc1c(/N=C/N2CCCC2)oc(-c2ccccc2)c1-c1ccccc1`, for which the inhibition is 27.6%.
Then `NS(=O)(=O)c1ccc(N=Cc2ccc(Br)s2)cc1`, with -8.2%; and `O=C(NC1CCCCC1)C1CC(=O)N(CCc2ccccc2)C1` (stereo unspecified), with -6.1%; and `COCCNC(=O)CCCn1c(=O)c2ccccc2n(Cc2cccc([N+](=O)[O-])c2)c1=O`, with 55.7% (active).
Then `COC(=O)c1cccc(N2C(=O)C3C4C=CC(CC4)C3C2=O)c1` (stereo unspecified), with -6.4%.
With `COc1ccc(NS(=O)(=O)c2cc(NC(=O)/C=C/c3cc(OC)c(OC)c(OC)c3)ccc2N2CCCCC2)cc1`, the inhibition is 50.6% (active).
For `C[C@H](NC(=O)c1nc[nH]c1C(=O)N[C@@H](C)C(=O)OC(C)(C)C)C(=O)OC(C)(C)C`, the inhibition is -7%.
The value for `N[C@@H](Cc1ccccc1)C(=O)N1CCC(C(=O)NCC(=O)Nc2ccc(F)cc2)CC1` was -6.7%.
As for `CCn1c(SCC(=O)Nc2cccc(F)c2)nnc1-c1cc2cc(Br)ccc2o1`, the inhibition was -5.5%.
As to `CCOC(=O)Nc1ccc(S(=O)(=O)N(C)C(C)C)cc1`, the inhibition was -3.7%.
The value for `S=c1[nH]c2ccccc2c2ccccc12` was -0.9%.
